MLL AF4-AF9 inh = MLL-AF4/AF9 protein interaction inhibition. inhibition, % at 10 µM. hit rate 0.47% among 350,000. AlphaScreen, biotin-AF4 peptide binding to FLAG-AF9;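 active means every replicate reaching a set inhibition limit, whatever the replicate mean, cut at about 25% in these data; inconclusive means mean inhibition reaches that limit but some replicates miss it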
RAD52 inh = blocks human RAD52 DNA annealing. P43351. recombinant RAD52 DNA annealing, FRET fluorescence. inhibition, % at 18.7 µM. hit rate 0.46% among 360,000;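 active means every replicate showing at least 50% inhibition; inconclusive means mean inhibition at least 50% but not in every replicate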
Target sequence (P43351 whole entry, looked up): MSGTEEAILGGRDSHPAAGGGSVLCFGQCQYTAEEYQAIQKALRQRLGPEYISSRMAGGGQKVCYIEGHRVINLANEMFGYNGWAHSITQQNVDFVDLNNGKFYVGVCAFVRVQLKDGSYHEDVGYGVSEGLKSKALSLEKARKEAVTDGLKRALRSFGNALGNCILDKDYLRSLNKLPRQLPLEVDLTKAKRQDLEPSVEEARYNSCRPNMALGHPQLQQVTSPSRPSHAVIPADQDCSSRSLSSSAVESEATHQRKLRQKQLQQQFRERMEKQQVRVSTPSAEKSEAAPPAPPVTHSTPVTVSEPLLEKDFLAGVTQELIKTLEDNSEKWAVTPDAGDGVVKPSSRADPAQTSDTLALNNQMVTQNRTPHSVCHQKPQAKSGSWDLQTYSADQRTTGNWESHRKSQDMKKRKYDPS
DENV2 CPE rescue = protects cells from dengue virus 2 cytopathic effect; DENV2-infected cells, cytopathic effect rescue, plate reader; CPE inhibition, % at 9.99 µM; hit rate 1.7% among 350,000; AID 651640; in the data active means CPE inhibition above about 20%, passing the limit was not always enough; inconclusive means no clear call, values can overlap the other calls; tested in BHK-21 cells
GSIS activator = primary screen for activators of insulin secretion dependent on glucose, INS-1E cells, GLuc reporter luminescence | INS-1E GLuc reporter insulin secretion, 2-3 h | AID 743287 | activation, % at 16.6 µM | hit rate 0.61% among 370,000;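 active means lowest replicate activation of at least 40%, so every replicate reaches that level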
RAD54 branch = blocks human RAD54 Holliday junction branch migration; hit rate 0.14% among 360,000; AID 602329; Q92698; inhibition, % at 10.4 µM; FAM/BHQ fluorescence;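 active means mean normalized replicate activity at least 40 and at least half of replicates scoring 40 or more; inconclusive means only one of the two criteria met; inactive means mean below 40 and under half of replicates reaching 40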;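 further: inhibitors cause a drop in the FAM fluorescence signal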
dFosB act = enhances mouse delta FosB homodimer DNA binding; P13346; purified delta FosB, TAMRA-CDK5 oligo fluorescence polarization; percent of positive-control signal above neutral wells; activation, % at 25 µM; hit rate 0.99% among 340,000;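 active means mean activation above about 17%, with every replicate also reaching it, limit read from the data, passing the limit was not always enough; inconclusive means only one of the two conditions met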
Of the large screens only hits and unclear results are named; the others gave an inactive call; ! = repeats disagree. In the library only some 3.1% were active in any assay of this set; here they are far more common.

COC(=O)c1c(NC(=O)CC2Sc3ccc(C(F)(F)F)cc3NC2=O)sc(C)c1C (stereo unspecified)	DENV2 CPE rescue 25 (no result: GSIS activator, RAD54 branch)
Cc1noc(C)c1NC(=O)Nc1ccc2c(c1)C(=O)N([C@@H](C)CO)C[C@@H](C)[C@H](CN(C)Cc1ccc(C(=O)O)cc1)OCCCC[C@H](C)O2	none (no result: MLL AF4-AF9 inh, RAD52 inh, dFosB act)
O=C(Nc1cccc(F)c1)N1C[C@@H]2N[C@H](C1)C2c1ccc(-c2ccc(F)cc2)cc1 (stereo partly specified)	RAD52 inh 50.5 (no result: RAD54 branch, dFosB act)
COc1ccc(OC)c(S(=O)(=O)N/N=C\c2c[nH]c3ccccc23)c1	DENV2 CPE rescue 37
Cc1noc(C)c1NC(=O)N(C)C[C@@H]1OCCCC[C@H](C)Oc2ccc(NC(=O)c3ccccc3)cc2C(=O)N([C@H](C)CO)C[C@@H]1C	none (no result: dFosB act)
C[C@H](CO)N1C[C@H](C)[C@H](CN(C)C)Oc2ccc(NS(=O)(=O)c3cn(C)cn3)cc2C1=O	none (no result: GSIS activator, dFosB act)
CCN(CC)S(=O)(=O)c1ccc(C)c(NC(=O)CSc2ncc(C(F)(F)F)cc2Cl)c1	GSIS activator 169 (no result: MLL AF4-AF9 inh, RAD52 inh, DENV2 CPE rescue, RAD54 branch)
CCN1[C@@H]2Cn3c(ccc(-c4ccccc4)c3=O)[C@H]1[C@@H](C(=O)NC1CCC1)[C@@H]2CO	none (no result: RAD52 inh, DENV2 CPE rescue, dFosB act)
O=C(Cc1cccnc1)N1CC2(C1)[C@H](c1ccccc1)[C@H](CO)N2C(=O)C1CCCCC1	none (no result: RAD54 branch, dFosB act)
C[C@@H]1CCCCO[C@@H](CN(C)C(=O)Nc2cccc3ccccc23)[C@H](C)CN([C@H](C)CO)C(=O)c2cc(NS(=O)(=O)c3cn(C)cn3)ccc2O1	none (no result: MLL AF4-AF9 inh, RAD52 inh, dFosB act)
Cc1nnc2ccc(N3CCCCC3)nn12	none
CC1(C(=O)NS(C)(=O)=O)CCN1C(=O)C/C=C/c1ccccc1 (stereo unspecified)	DENV2 CPE rescue 61 (no result: dFosB act)
Cc1ccc(NC(=O)[C@@H]2CCC(=O)N2C2OC(=O)c3ccccc32)cc1Cl (stereo partly specified)	none (no result: GSIS activator)
C=CC[C@@H](CC(=O)N[C@H](CO)Cc1ccccc1)C(=O)N[C@@H](COC(=O)[C@H](CC=C)CC(=O)OC(C)(C)C)Cc1ccccc1	DENV2 CPE rescue 79
COCC(=O)N1CCCCN2[C@@H](CO)[C@@H](c3ccc(-c4ccc(F)cc4)cc3)[C@@H]2C1	DENV2 CPE rescue 28 (no result: dFosB act)
NCCCCCCNC(=O)[C@H]1C[C@H]2C(=O)N[C@@H](Cc3ccccc3)C(=O)N2[C@H]1c1cccc(OCCO)c1	DENV2 CPE rescue 21 (no result: GSIS activator, dFosB act)
O=C(CC1NCCN(Cc2ccccc2)C1=O)Nc1ccccc1 (stereo unspecified)	DENV2 CPE rescue 72
COc1cccc(-c2ccc(SCC(=O)NC3CCCCC3)nn2)c1	none
COc1cccc(C(=O)OCCCOC(=O)c2cccc(OC)c2OC)c1OC	GSIS activator 42
C/C=C(\C)CN1CCC(n2nccc2NC(=O)CCc2ccccc2)CC1	DENV2 CPE rescue 100.7
COCC(=O)Nc1ccc2c(c1)[C@@H]1C[C@H](CC(=O)NCC(F)(F)F)O[C@H](CO)[C@@H]1O2	none (no result: dFosB act)
Cc1ccc(S(=O)(=O)N(C)C[C@H]2OCCCC[C@H](C)Oc3ccc(NC(=O)Nc4ccc(C(F)(F)F)cc4)cc3C(=O)N([C@H](C)CO)C[C@@H]2C)cc1	DENV2 CPE rescue 55 (no result: dFosB act)
CC1(C)Cc2c(sc(NC(=O)c3ccc(C(=O)c4ccccc4)cc3)c2C(N)=O)C(C)(C)N1	dFosB act 44
Oc1cc(-c2ccc(N3CCCCC3)nc2)cc2cccnc12	none (no result: MLL AF4-AF9 inh, RAD52 inh, DENV2 CPE rescue, GSIS activator)
C[C@H](CO)N1C[C@H](C)[C@@H](CN(C)C(=O)c2ccncc2)Oc2ncc(C#CC3CCCCC3)cc2C1=O	none (no result: dFosB act)
Cc1noc(C)c1NC(=O)NCC[C@H]1CC[C@H](NC(=O)Nc2cccc(F)c2)[C@H](CO)O1	none (no result: dFosB act)
COc1cccc(CNC(=O)C[C@H]2C=C[C@@H](NS(=O)(=O)c3ccccc3OC)[C@H](CO)O2)c1	none (no result: dFosB act)
COc1ccc(CNC(=O)C[C@@H]2CC[C@@H](NC(=O)c3ccc4c(c3)OCO4)[C@@H](CO)O2)cc1	none (no result: dFosB act)
O=C1SC(c2ccccc2)=C/C1=C\N1CCCCC1	MLL AF4-AF9 inh 30
NC(=O)C1CCN(c2nc(-c3ccccc3Br)cs2)CC1	DENV2 CPE rescue 80 (no result: RAD54 branch, dFosB act)
COc1ccc(S(=O)(=O)N(C)C[C@H]2OCCCC[C@@H](C)Oc3ccc(NS(=O)(=O)c4cccs4)cc3C(=O)N([C@@H](C)CO)C[C@H]2C)cc1	DENV2 CPE rescue 23 (no result: dFosB act)
CO[C@@H]1CN(C)C(=O)c2cc(NC(=O)Nc3ccc(Cl)c(Cl)c3)ccc2OC[C@H](C)NC[C@@H]1C	RAD52 inh 52 (no result: MLL AF4-AF9 inh, DENV2 CPE rescue, dFosB act)
N#CCNC(=O)c1nn2c(C(F)(F)F)cc(-c3ccccc3)nc2c1Br	none (no result: GSIS activator)
COc1cc(CN2[C@@H]3CNC[C@H]2C3c2ccc(/C=C/c3ccccc3)cc2)cc(OC)c1 (stereo partly specified)	DENV2 CPE rescue inconclusive, GSIS activator 49! (no result: RAD54 branch, dFosB act)
CC(=O)NC[C@H]1[C@@H](c2ccccc2)[C@@H](CO)N1C(=O)Cc1ccncc1	none (no result: MLL AF4-AF9 inh, RAD52 inh, DENV2 CPE rescue, dFosB act)
Cc1cn([C@H]2C=C[C@@H](CO)O2)c(=O)[nH]c1=O	DENV2 CPE rescue 29!
O=C(c1ccccc1)N1C[C@H]2[C@@H](c3ccccc31)[C@H](CO)N2C(=O)c1ccccn1	DENV2 CPE rescue 25.2 (no result: dFosB act)
COc1ccc2oc(C(=O)NCC(c3ccco3)N(C)C)c(C)c2c1 (stereo unspecified)	MLL AF4-AF9 inh 35
Nc1cccc2c(O)cccc12	DENV2 CPE rescue 32 (no result: MLL AF4-AF9 inh, RAD54 branch)
COc1ccc(N2c3ccccc3CN(Cc3ccccc3)[C@@H](C)[C@H]2Cc2cccnc2)cc1	MLL AF4-AF9 inh 25.3, DENV2 CPE rescue inconclusive (no result: dFosB act)
OC[C@H]1[C@@H](c2ccccc2)C2(CN(Cc3nccs3)C2)N1CCC(F)(F)F	none (no result: RAD54 branch, dFosB act)
O=C(NC(=S)N1CCN(c2ccc(F)cc2)CC1)c1cccs1	none
CCOc1ccc(C(=O)O/N=C(\N)c2ccccn2)cc1OCC	GSIS activator 87
Fc1cccc(-c2ccc(C3[C@H]4CNC[C@@H]3N4Cc3cccnc3)cc2)c1 (stereo partly specified)	none (no result: RAD54 branch, dFosB act)
CCCN1[C@@H]2c3ccc(-c4cccnc4)c(=O)n3C[C@H]1[C@H](CO)[C@H]2C(=O)NCCc1cn(C)cn1	none (no result: dFosB act)
COc1ccccc1C(=O)NC(=O)COC(=O)Cc1n[nH]c(=O)c2ccccc12	none
COc1ccc2c3c([nH]c2c1)[C@H](CO)N(CC1CCOCC1)CC31CN(C(=O)C2CCOCC2)C1	none (no result: RAD54 branch, dFosB act)
Cc1ccc(NC(=O)N2CCN(C(=O)c3ccco3)CC2)cc1Cl	DENV2 CPE rescue 38
O=C(O)C1CCN(C(=O)CSc2nc3cc(Cl)ccc3c(=O)n2Cc2ccccc2)CC1	none
Cc1cc2c(=O)n(C)c(SCC(=O)Nc3ccc(F)cc3)nc2s1	DENV2 CPE rescue 37
COc1ccc2nc(C)cc(NCCN3CCOCC3)c2c1	none
C[C@@]12C(=O)N(CCc3c[nH]c4ccccc34)CC(=O)N1[C@H]1c3ccccc3OC[C@@H]1[C@@H]2c1ccccc1	DENV2 CPE rescue 54
O=C(C#Cc1ccccc1)Nc1ccccc1F	none
